Only a selection was taken, and hits are over-represented in it overall.
nsP2pro primary: Primary qHTS for inhibitors of NSP2Pro chikungunya virus (CHIKV); Polyprotein P1234 (Chikungunya virus (strain S27-African prototype)), Q8JUX6; FRET peptide cleavage, nsP2pro, fluorescence 1 h; Potency, µM (doses to about 24.9 µM), most hits filed as inhibitors; hit rate 1.1% among 31,000; AID 1964107, 2024; further: nearly all actives have a fitted effect of over 60% in size
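FRET cleavage of 2.5 uM peptide 2 by 150 nM CHIKV protease domain at pH 8.0 (Tris, Tween 20). Compounds at 7 concentrations (up to 25 uM) preincubated 15 min. Fluorescence read after 1 h at room temperature.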
CHIKV nsP2 cell: Secondary cell base assay for inhibitors of NSP2Pro Chikungunya virus (CHIKV) | shares compounds with nsP2pro primary | cell-based CHIKV nsP2 protease reporter assay | Potency, µM (highest dose often 51.1 µM), hits mostly inhibitors | hit rate 10% among 450 | AID 1964100, 2024; further: nearly all actives have a fitted effect of over 70% in size
Target sequence (Q8JUX6 220-798 limits assumed): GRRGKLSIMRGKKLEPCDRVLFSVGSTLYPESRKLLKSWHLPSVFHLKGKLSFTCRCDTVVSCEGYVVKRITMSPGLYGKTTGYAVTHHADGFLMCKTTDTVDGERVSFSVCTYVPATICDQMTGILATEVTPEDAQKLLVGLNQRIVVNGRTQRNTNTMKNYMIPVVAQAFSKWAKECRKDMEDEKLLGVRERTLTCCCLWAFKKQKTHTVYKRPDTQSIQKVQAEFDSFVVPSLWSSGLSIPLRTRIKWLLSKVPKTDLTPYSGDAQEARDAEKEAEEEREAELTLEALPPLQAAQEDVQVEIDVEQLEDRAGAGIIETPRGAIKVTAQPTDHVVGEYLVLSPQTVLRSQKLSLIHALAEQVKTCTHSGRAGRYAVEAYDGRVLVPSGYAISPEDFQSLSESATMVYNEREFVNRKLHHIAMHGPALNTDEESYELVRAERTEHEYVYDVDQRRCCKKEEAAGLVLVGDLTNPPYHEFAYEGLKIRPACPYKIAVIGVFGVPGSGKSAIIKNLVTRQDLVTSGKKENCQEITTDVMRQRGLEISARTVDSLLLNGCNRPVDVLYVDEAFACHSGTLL
CHIKV NSP2 FL: Selectivity profile for inhibitors of NSP2Pro chikungunya virus (CHIKV): Full length NSP2 enzyme counterscreen (CHIKV-NSP2); Potency, µM (doses to about 50.7 µM), actives largely listed as inhibitors; shares compounds with nsP2pro primary; hit rate 39% among 410; Full-length CHIKV NSP2 protease enzymatic counterscreen; AID 1964101, 2024; further: nearly all actives have a fitted effect of over 65% in size
Furin counter: Selectivity profile for inhibitors of NSP2Pro chikungunya virus (CHIKV): Human furin counterscreen. shares compounds with nsP2pro primary. Recombinant human furin enzymatic counterscreen, fluorogenic substrate. Potency, µM (titrated, usually from 50.6 µM), hits mostly inhibitors. hit rate 6% among 410. AID 1964102, 2024
nsP2 NS23 pep: Selectivity profile for inhibitors of NSP2Pro chikungunya virus (CHIKV): Endogenous NS2/3 peptide Counterscreen; shares compounds with nsP2pro primary; Purified CHIKV nsP2 protease, endogenous NS2/3 peptide cleavage; Potency, µM (titrated, usually from 51 µM), actives largely listed as inhibitors; hit rate 34% among 410; further: nearly all actives have a fitted effect of over 55% in size
Papain counter: Selectivity profile for inhibitors of NSP2Pro chikungunya virus (CHIKV): Papain Counterscreen | shares compounds with nsP2pro primary | purified papain protease activity, enzymatic inhibition | Potency, µM (titrated, usually from 51 µM), actives largely listed as inhibitors | hit rate 5% among 410 | AID 1964104, 2024
nsP2pro confirm: Confirmatory qHTS for inhibitors of NSP2Pro chikungunya virus (CHIKV) | shares compounds with nsP2pro primary | CHIKV nsP2 protease enzymatic activity, qHTS | Potency, µM (highest dose often 25.5 µM), usual class: inhibitors | hit rate 43% among 410; further: nearly all actives have a fitted effect of over 75% in size
HCV NS3 4A cs: Selectivity profile for inhibitors of NSP2Pro chikungunya virus (CHIKV): NS34A-HCV Counterscreen; Potency, µM (series often up to 50.9 µM), actives largely listed as inhibitors; shares compounds with nsP2pro primary; hit rate 20% among 410; HCV NS3/4A protease biochemical counterscreen; further: nearly all actives have a fitted effect of over 55% in size
Large screens that a line does not name were inactive (follow-up assays come after a bar, where shown). The call rests on the fitted dose curve.

COc1cc(NS(=O)(=O)c2cccc([N+](=O)[O-])c2)c2ncccc2c1	none
CC(C(=O)O)c1ccc(CC2CCCC2=O)cc1 (stereo not given)	none
CC(=C/C(=O)O)/C=C/[C@]1(O)[C@@]2(C)CO[C@]1(C)C[C@H](O[C@@H]1O[C@H](CO)[C@@H](O)[C@H](O)[C@H]1O)C2	none
CCOC(=O)OCC/C(SC(=O)OCC)=C(\C)N(C=O)Cc1cnc(C)nc1N	none
CCN(CC)CCNc1ccc(CO)c2sc3ccccc3c(=O)c12	nsP2pro primary inconclusive | CHIKV nsP2 cell inconclusive | CHIKV NSP2 FL inactive | Furin counter inactive | nsP2 NS23 pep inconclusive | Papain counter inactive | nsP2pro confirm inactive | HCV NS3 4A cs inactive
COc1cccc(N2C(=O)NC(=NC3CCCC3)C23CCN([S+](=O)([O-])c2cccs2)C3)c1 (stereo not given)	none
Cc1cccc(CNc2ccnc(-c3cc(C(F)(F)F)cc(C(F)(F)F)c3)n2)c1	none
CCCCC(CC)CNC(=O)CC(C)OC(=O)CCC(=O)O (stereo not given)	none
Cc1cccc(OCC(=O)NCc2nnc3c(-c4nc(C)no4)cccn23)c1	none
CCOc1ccc(NC(=O)Cn2cc(C(=O)c3ccc(CC)cc3)c(=O)c3cc4c(cc32)OCO4)cc1	none
O=C(O)C(Cl)Cl	none
CCS(=O)(=O)Nc1ccc(C(=O)NCc2cc3n(n2)CCNC3)cc1	none
C[C@@]12CCCCC[C@@H](Cc3ccc(O)cc31)[C@H]2N	none
CC1=C2C3OC(=O)C(C)C3(O)CCC2(C)CCC1=O (stereo not given)	none
COc1ccnc2[nH]cc(C(=O)C(=O)N3CCN(C(=O)c4ccccc4)C[C@H]3C)c12	none
O=C(Nc1cncc(Cc2ccccc2)c1)c1ccc(-c2cccc([N+](=O)[O-])c2)o1	none
O=C(NC1CCCc2c1cnn2-c1ccc(F)cc1F)C1CCCCN1 (stereo not given)	none
C[C@@H]1O[C@@H](O[C@H]2[C@@H](OC(=O)[C@]34CCC(C)(C)CC3C3=CCC5[C@@]6(C)C[C@H](O)[C@H](O[C@@H]7O[C@H](C(=O)O)[C@@H](O)[C@H](O)[C@H]7O)[C@@](C)(C(=O)O)C6CC[C@@]5(C)[C@]3(C)CC4)OC[C@H](O)[C@@H]2O)[C@H](O)[C@H](O)[C@H]1O[C@@H]1OC[C@@H](O)[C@H](O)[C@H]1O (stereo not given in full)	none
CCN(CC)CCNc1ccc2ncn3c4ccc(O)cc4c(=O)c1c23	none
CCN(CC)CCCNc1sc(S(=O)(=O)c2ccccc2)nc1S(=O)(=O)c1ccc(Cl)cc1	none
CC1=C2C3OC(=O)C(C)C3(O)CCC2(C)CCC1 (stereo not given)	none
O=C(O)C(S)C(S)C(=O)O (stereo not given)	nsP2pro primary 8.8µM | CHIKV nsP2 cell inactive | CHIKV NSP2 FL inconclusive | Furin counter inactive | nsP2 NS23 pep inconclusive | Papain counter inconclusive | nsP2pro confirm inconclusive | HCV NS3 4A cs inactive
O=C(NC1CCCCC1)N1CCc2n[nH]c(=O)n2CC1	none
O=C(Nc1ccc(Cl)nc1)c1cccn2cncc12	none
O=C(NCc1c[nH]c2ncccc12)c1ccccc1Cl	none

Screening data from PubChem BioAssay.
